Measurements reported in PubChem BioAssay AID2615 (Southern Research Specialized Biocontainment Screening …, 2010).
The source made the active and inactive calls. The rule behind the calls is not given here.

Assay: SV40 cytopathic effect inhibition and cytotoxicity, confirmation, SV40 T antigen inhibitor project, BSC cells (AID 2615)
Settings: BSC cells SV40 infection, CPE inhibition; viability, at 100 µM, stronger effect = lower value

COc1ccc(CC2NCCc3cc(OC)c(OC)cc32)cc1OC (configuration not stated)
outcome: inactive | viability: 201%
